Screening data (PubChem)
TRPML1 ag = human mucolipin-1 channel agonism | AID 624414 | Q9GZU1 | TRPML1-expressing cells, Ca2+ dye fluorescence, FDSS | activation, % (concentration not given with the values) | 0.12% of 410,000 active; in the data active means activation above about 50%; inconclusive means mostly about 30% to 49%
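Calcium fluorescence on an FDSS kinetic reader gave the read-out. Tet-induced TRPML1-DL cells were plated overnight, dye-loaded (Ca8 with quencher, 45-90 min, room temperature, dark), then read 110 s after compound addition, and again 110 s after 4uM final 54-4 (EC80).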
TRPML1 blocker = inhibitors of human TRPML1 channel | Q9GZU1 | TRPML1-inducible cells, Ca2+ dye fluorescence, FDSS; stronger effect = lower value; inhibition of EC80 agonist-evoked calcium signal | activity change, negative = inhibition, % (concentration not given with the values) | 0.02% of 390,000 active | AID 624415; in the data active means activity change below about -50%; inconclusive means between about -30% and that limit;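 further: stimulus is agonist 54-4 at its EC80 concentration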
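TRPML1-DL cells, Tet-induced overnight (~16 h, 37 °C) at 1,500 cells/well, were loaded with Ca8 no-wash dye plus quencher for 45-90 min at room temperature. Compounds were pinned during FDSS kinetic reading; agonist 54-4 at EC80 (4 uM final) then added.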
KCNH2 3.1 block = KCNH2 3.1 (human) potassium channel inhibition; U2OS KCNH2 3.1, thallium flux FluxOr; stronger effect = lower value; activity change, % (tested at about 1.8 µM); 0.95% of 340,000 active; AID 720553;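 active means maximum activity change below -70%; inconclusive means maximum activity change from -70% to -50%; inactive means maximum activity change above -50%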;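 further: thallium influx rate constant from kinetic fluorescence after stimulation buffer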
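U2OS cells transduced with KCNH2 3.1 mutant virus (1.77 x 10^8 /mL, 4 h), plated overnight at 37 C, loaded 45 min with FluxOr dye plus Red40 quencher. Thallium flux rate constant from kinetic reads after stimulation buffer, normalised to controls.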
PTAP TSG101 blk = blocks PTAP/TSG101 interaction to inhibit HIV-1 budding | Q99816 | Fluorescence polarization, FITC-PTAP peptide / Tsg101 binding | Potency, µM (doses to about 115 µM), actives largely listed as inhibitors | 340,000 tested, under 10 active | AID 493005; active means well fitted inhibition curve with a large enough effect in the main read-out, with a control signal flat, not every such curve was filed as active; inconclusive means small, poorly fitted or top-dose-only effect, or effect the other way, or a change in a side signal; inactive means no such curve, though single readings can be large or run the other way
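FP read-out: FITC-PTAP peptide, 50 nM final, binding Tsg101 binding domain, 10 uM final; 20 min, r.t.; 10 mM HEPES pH 7.5, 0.15 M NaCl, 0.01% Tween 20, 3 mM EDTA, 0.1 mM TCEP.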
Glioma ERSR ind = ER stress response induction in glioma; U87-MG GRP78 promoter luciferase reporter, 16 h; Potency, µM, hits mostly activators; 0.02% of 420,000 active; AID 602332; active means well fitted activation curve with a large enough effect; inconclusive means small, poorly fitted or top-dose-only effect; inactive means no such curve, though single readings can be large or run the other way; further: series mostly up to about 76 µM; nearly all actives have a fitted effect of over 35% in size
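Stably transfected U87-MG glioma cells carrying a GRP78-based luciferase sensor; 16 h compound incubation. Luminescence end-point read 10 min after Bright-Glo addition at room temperature.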
hERG WT inh = blocks the wildtype human KCNH2 potassium channel | AID 720551 | U2OS, BacMam KCNH2, thallium flux FluxOr; stronger effect = lower value | activity change, % at 1.84 µM | Q12809 | 0.37% of 340,000 active;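 active means maximum activity change below -70%; inconclusive means maximum activity change between -70% and -50%; inactive means maximum activity change above -50%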
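U2OS cells transduced with wild-type KCNH2 virus are loaded with FluxOr dye for 45 min, and thallium flux is measured in kinetic reads before and after stimulation buffer. Rate constants are normalized to DMSO controls.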
Hits are given with their value; – = inactive; ? = inconclusive; · = no result given. Shown are actives, neighbours in structure and some others; about 1% of the full set was active somewhere.

SMILES | TRPML1 ag | TRPML1 blocker | KCNH2 3.1 block | PTAP TSG101 blk | Glioma ERSR ind | hERG WT inh
CN(C)c1ccc(C=c2c3ccccc3n3c2cc(-c2ccc(Cl)cc2)[n+]3C)cc1 | – | – | -190.6 | – | – | -207.1
O=C(NCC1CCC2(CCN(Cc3ccc4ncccc4c3)CC2)O1)C1CCCO1 (stereo not drawn) | · | · | · | · | – | ·
CC(NC(=O)c1cccnc1)c1nnc2n1CCN(Cc1ccc(-c3ccccc3)cc1)CC2 (stereo not drawn) | · | · | · | · | – | ·
Cc1ccc(C)c(OCCCCN2CCNCC2)c1C | – | – | -88 | – | – | –
CCC(=O)Nc1cccc(-c2nnc(SCC(=O)c3ccccc3)n2C)c1 | – | – | -91 | – | – | –
COc1ccc(C)cc1N(C(=O)CNC(=O)c1ccco1)C(C(=O)NCC1CCCO1)c1ccccc1 (stereo not drawn) | – | – | – | – | – | –
O=C(CCn1cncn1)NCC1Cc2cc(-c3ccsc3)cc(Cl)c2O1 (stereo not drawn) | · | · | · | · | – | ·
Cc1ccc(N=Cc2cc(Cl)cc(Cl)c2O)nc1 | – | – | – | – | – | -333
COc1cccc(-n2c(SC)nnc2C2CCN(Cc3nc4ccccc4s3)CC2)c1 | · | · | · | · | – | ·
COc1cccc2ccc(CN3CCC4(CC3)c3ccccc3[C@@H](NC(=O)c3ccccc3)[C@@H]4O)nc12 | · | · | · | · | – | ·
Cc1ccc(S(=O)(=O)N2CCOCC2)cc1C(=O)NCCCn1ccnc1 | – | – | – | – | – | -90
COC(=O)c1cn([C@@H]2C[C@@H](C(=O)Nc3cccc(SC)c3)N(C3CCCCCC3)C2)nn1 | · | · | · | · | – | ·
N/C(=N\OC(=O)C12CC3CC(CC(C3)C1)C2)c1ccncc1 | 60.7 | – | – | – | – | –
CC(=O)NC(c1cccc([N+](=O)[O-])c1)c1ccc2cccnc2c1O (stereo not drawn) | – | – | – | – | – | –
Nc1cc2[nH]c(=O)c3ccccc3c2cc1Br | – | – | – | – | – | –
O=C1C[C@@H](c2ccc(O)cc2)Oc2cc(O)cc(O)c21 | – | – | – | – | – | –
NC(=O)CSc1nnc(Cc2ccc3c(c2)OCO3)n1C1CCCCC1 | – | – | -77 | – | – | –
COC(=O)c1ccc(C(=O)N2CCc3c(C(=O)NC(C)c4ccco4)c(OC)cc(=O)n3CC2)cc1 (stereo not drawn) | · | · | · | · | – | ·
CCN1C(Nc2ccccc2)=NC[C@@H]1Cc1ccccc1 | – | – | -109 | – | – | –
CN(C)CCNC(=O)/C(=C/c1ccc(-c2cccc([N+](=O)[O-])c2)o1)NC(=O)c1ccccc1 | – | – | – | – | – | –
Oc1c(C(Nc2ccccn2)c2ccccc2)ccc2cccnc12 (stereo not drawn) | – | · | · | · | – | ·
CCN(CC)c1ccccc1/C=C/[n+]1ccc(CCCCI)c2ccccc21 | – | · | · | · | – | ·
CCCCc1nc2cc(C(=O)N3CCN(c4nc(C)cnc4C)CC3)ccc2o1 | – | – | -77.3 | – | – | –
Cc1ccc2c(c1)C/C(=C/c1ccc(N(C)C)cc1)C2=O | 55 | · | · | · | – | ·
Cc1ccc(NC(=S)NC(=O)c2ccc(-c3ccc(Cl)cc3)o2)c(O)c1 | – | – | – | – | – | –
SMILES | TRPML1 ag | TRPML1 blocker | KCNH2 3.1 block | PTAP TSG101 blk | Glioma ERSR ind | hERG WT inh
COc1cc(CNCCc2c[nH]c3ccccc23)ccc1OCc1ccccc1F | – | – | -78.8 | – | – | –
COc1ccc(C[C@H]2CN3C(=NC[C@@H]3C(C)C)N2CCNC(=O)c2ccc(C)c(Br)c2)cc1 | – | – | -100 | – | – | -114
Cc1nnc2c3ccccc3c(-c3cccs3)nn12 | – | – | -85 | – | – | –
C#Cc1cccc(C(=O)N(Cc2cccnc2)CC2CCCN(C3CCCCC3)C2)c1 (stereo not drawn) | – | – | – | · | – | –
O=C(NC1CCCCC1)c1ccc2ccccc2c1O | – | – | – | · | – | –
CCC(C)CCN1C(Nc2ccccc2)=NC[C@@H]1Cc1ccccc1 (stereo partly drawn) | – | – | – | – | – | –
O=C(CN1CCN(C(=O)C2CCN(C(=O)/C=C/c3ccccc3)CC2)CC1)Nc1ccc(F)cc1 | – | – | -99 | – | – | –
COc1ccccc1C1CN(Cc2cccnc2)Cc2ccccc2O1 (stereo not drawn) | · | · | · | · | – | ·
O=C(COC(=O)Cc1ccc(Br)cc1)NCc1ccccc1 | – | – | – | · | – | –
Cc1ccc(-n2nc(C)c3c(C)c(CCC(=O)NCc4ccccc4)c(C)nc32)cc1 | – | – | -107 | – | – | –
O=[N+]([O-])c1ccc(/C=N\N2CCN(Cc3ccccc3Cl)CC2)cc1 | – | – | – | · | – | –
O=C(O)C1C2C=CC(C2)C1C(=O)NCCCN1CCCC1=O (stereo not drawn) | – | – | – | – | – | -128.0
CN(C)C1=NC[C@H](Cc2ccccc2)N1CCCC1CCCC1 | – | – | -102 | – | – | –
COc1ccc(CN2CCCC(n3cc(C(=O)N4CCCCC4)nn3)C2)cc1OC (stereo not drawn) | · | · | · | · | – | ·
CN1CCc2c(c3ccccc3n2C)C1 | – | – | – | – | – | –
CCCOCCOC(=O)C1=C(C)NC(=O)NC1c1cc(Cl)c(O)c(OC)c1 (stereo not drawn) | – | – | -72 | – | – | –
CC1CC2C3CCC4=CC(=O)C=CC4(C)[C@@]3(F)C(O)CC2(C)[C@@]1(O)C(=O)CCl (stereo partly drawn) | · | · | · | · | – | ·
CCCN1CCC(=O)N([C@H](CO)Cc2ccccc2)CC1 | – | – | – | – | – | –
Cc1cccc(N(CC(=O)N2CCN(c3ccccc3F)CC2)S(C)(=O)=O)c1 | – | – | -85 | – | – | –
CC(=O)[C@@]1(O)CC[C@H]2[C@@H]3C=C(Cl)C4=CC(=O)CC[C@]4(C)[C@H]3CC[C@@]21C | · | · | · | · | – | ·
Cc1cc(C(=O)N/N=C/c2ccc([N+](=O)[O-])o2)c(C)o1 | – | – | -92.4 | – | – | –
O=C(CNC(=O)c1ccncc1)N/N=C/c1ccc(Br)cc1 | – | – | -109 | – | – | –
CS(=O)(=O)c1ccc2nc(NC3(C(F)(F)F)N=C4SCCN4C3=O)sc2c1 (stereo not drawn) | – | – | – | – | – | -85
O=C(NCc1nnc2n1CCN(Cc1cc3c(cc1Cl)OCO3)CC2)C1CCOC1 (stereo not drawn) | · | · | · | · | – | ·
COc1cc(CNCc2cc3cc(C)ccc3nc2-c2ccc(F)cc2)cc(OC)c1OC | · | · | · | · | – | ·
Cc1ccc(S(=O)(=O)N2CCN(c3nc(-n4ccnn4)nc4ccccc34)CC2)cc1 | – | · | · | · | · | ·
